Results on four molecules are retold here after PubChem BioAssay.

In experiment [1] the test system is Wnt5a (protein binding on small-molecule microarray). The experiment is described as follows: small molecules binding Wnt5a protein – biophysical, small-molecule microarray, 635/667 nm fluorescence, primary screen (AID 1142).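 Further: fluorescence read at 667 nm with signal to noise per printed feature.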 Conditions: 635 nm fluorescence, higher = more signal.
The nature of experiment [2]: ATP-based viability of Huh7 replicon cells – cell-based, CellTiter-Glo luminescence, basal, 48 h, cytotoxicity control for HCV replication inhibitor project, primary screen (AID 1143).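 Further: Huh7 hepatoma cells carrying a hepatitis C replication reporter with no stimulus; test concentration not given here.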 Conditions: higher = more signal, called active from +8 up or from −8 down. On the technique in general: In antiviral work, replicon cells carry a viral genome segment that copies itself.

Experiment [3] can be described thus: Pseudomonas biofilm growth suppression – PAO1 strain, BacTiter-Glo luminescence, LB-PBS, primary screen (AID 1144). Conditions: P. aeruginosa PAO1 biofilm, 12 h, higher = more signal.
Experiment [4] in a line: basal CRE-LacZ reporter activity in PC12 – cell-based, unstimulated, primary screen (AID 1145). Conditions: no forskolin, luminescence, 4.5 h, higher = more signal, called active from +8 up or from −8 down.
Experiment [5] in a line: forskolin-driven CRE-LacZ activity in PC12 – cell-based, CRE-LacZ reporter, forskolin-stimulated, primary screen (AID 1146).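 Further: PC12 cells with 6xCRE LacZ reporter stimulated by forskolin 10 µM; beta-galactosidase reporter signal reflecting CREB driven transcription.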 Conditions: luminescence, 4.5 h, higher = more signal, called active from +8 up or from −8 down.
Experiment [6] concerns the target Streptavidin (Streptomyces avidinii) (UniProt P22629). The experiment can be described thus: compounds binding control protein streptavidin – biophysical, small-molecule microarray, 635/667 nm fluorescence, artefact control for SMM compound annotation, primary screen (AID 1147).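 Further: signal reflects streptavidin binding to arrayed compounds as a control protein.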 The conditions noted are these: higher = more signal.
A short description of experiment [7]: probe aInhba binding on compound microarray – biochemical, small-molecule microarray, 635/667 nm fluorescence, primary screen (AID 1148).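 Further: score merges 667nm spot fluorescence with signal-to-noise for antibody binding to printed compounds.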 The conditions noted are these: higher = more signal.
The target in experiment [8] is Torsin-1A (Homo sapiens) (UniProt O14656). The experiment can be described thus: TOR1A wild-type binding on microarray – cell lysate, small-molecule microarray, lysate, 635/667 nm, primary screen (AID 1149). Conditions: COS7 hTOR1A-WT lysate, 635 nm fluorescence, higher = more signal.
Experiment [9] shares this target. The experiment can be described thus: torsin A mutant lysate binding on microarrays – cell lysate, small-molecule microarray, COS7 lysate, 635/667 nm fluorescence, primary screen (AID 1150).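 Further: score pools 667 nm emission and signal to noise measuring lysate protein binding.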 The conditions noted are these: COS7 hTOR1A mutant lysate, 635 nm fluorescence, higher = more signal.
Experiment [10] has as its system Sonic hedgehog protein (Shh). The experiment is described as follows: Sonic hedgehog microarray binding compounds – biochemical, small-molecule microarray, 635/667 nm fluorescence, primary screen (AID 1151).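 Further: Shh protein binding to compounds spotted on small-molecule microarray slides; score combines spot fluorescence intensity with signal-to-noise across triplicate slides.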 Conditions: 635 nm fluorescence, higher = more signal.
The nature of experiment [11]: optical density shifts of acrAB sulA E. coli – strain DRC41, OD650, 48 h, E. coli filamentation inducer project, primary screen (AID 1152).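 Further: E. coli MC1000 strain DRC41 lacking acrAB efflux pump and sulA.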 The conditions noted are these: higher = more signal, called active from +8 up or from −8 down.
Experiment [12] is described as follows: probe aLefty1 binding on compound microarray – biochemical, small-molecule microarray, 635/667 nm fluorescence, primary screen (AID 1153).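 Further: score merges spot fluorescence with signal-to-noise ratio from the scanned slide images.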 The conditions noted are these: higher = more signal.
Experiment [13] can be described thus: plasmodial surface anion channel blockers, osmotic lysis – cell-based, P. falciparum Indochina, OD700, 1 h, primary screen (AID 1154). Conditions: P. falciparum Indochina infected RBC osmotic lysis, higher = more signal, called active from +8 up or from −8 down.
Experiment [14] can be described thus: plasmodial surface anion channel blockers, osmotic lysis – cell-based, P. falciparum Indochina, OD700, 2 h, primary screen (AID 1155).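 Further: lysis reports solute entry through the parasite surface anion channel PSAC.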 Conditions: P. falciparum Indochina infected erythrocytes, higher = more signal, called active from +8 up or from −8 down.
Experiment [15] in a line: changes in parasitized red cell lysis, either direction – P. falciparum Indochina, OD700, 3 h, PSAC antagonist project, primary screen (AID 1156). Conditions: P. falciparum-infected erythrocytes, osmotic lysis, higher = more signal, called active from +8 up or from −8 down.
Experiment [16] can be described thus: plasmodial surface anion channel blockers, osmotic lysis – cell-based, P. falciparum Indochina, OD700, 18 h, primary screen (AID 1157). The conditions noted are these: P. falciparum Indochina infected erythrocytes, osmotic lysis OD700, 18 h; higher = more signal, called active from +8 up or from −8 down.
Experiment [17] can be described thus: S6 kinase pathway phospho-S6 level changes – cell-based, A549, cytoblot, luminescence, serum-stimulated, primary screen (AID 1158).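 Further: serum-stimulated A549 lung adenocarcinoma cells; signal is phosphorylated S6 detected by cytoblot immunostaining with HRP secondary.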 Conditions: 5 h, higher = more signal.
Experiment [18] deals with NADPH oxidase 2 (Homo sapiens) (UniProt P04839). The experiment can be described thus: compounds shifting NOX2 Amplex Red fluorescence – cell-based, HEK293-NOX2, PMA-stimulated, NOX inhibitor project, primary screen (AID 1159). Further: test concentration not given here. Conditions: 45 min, higher = more signal, called active from +8 up or from −8 down.
In experiment [19] the target is NADPH oxidase 4 (Homo sapiens) (UniProt Q9NPH5). The experiment is described as follows: compounds shifting NOX4 Amplex Red fluorescence – cell-based, HEK293-NOX4, tetracycline-induced, NOX inhibitor project, primary screen (AID 1160). The conditions noted are these: HEK293-NOX4, Amplex Red H2O2 fluorescence, 45 min; higher = more signal, called active from +8 up or from −8 down.

For experiment [20], the target named is NADPH oxidase 5 (Homo sapiens) (UniProt Q96PH1). The experiment can be described thus: compounds shifting NOX5 Amplex Red fluorescence – cell-based, HEK293-NOX5, NOX inhibitor project, primary screen (AID 1161). The conditions noted are these: HEK293-NOX5, ionomycin, 45 min, higher = more signal.

Molecules are shown by their SMILES. Active and inactive are the calls of the source. Unless noted, how the calls were made is not given here.

NADPH oxidase 2 (Homo sapiens), sequence (P04839 whole entry, looked up): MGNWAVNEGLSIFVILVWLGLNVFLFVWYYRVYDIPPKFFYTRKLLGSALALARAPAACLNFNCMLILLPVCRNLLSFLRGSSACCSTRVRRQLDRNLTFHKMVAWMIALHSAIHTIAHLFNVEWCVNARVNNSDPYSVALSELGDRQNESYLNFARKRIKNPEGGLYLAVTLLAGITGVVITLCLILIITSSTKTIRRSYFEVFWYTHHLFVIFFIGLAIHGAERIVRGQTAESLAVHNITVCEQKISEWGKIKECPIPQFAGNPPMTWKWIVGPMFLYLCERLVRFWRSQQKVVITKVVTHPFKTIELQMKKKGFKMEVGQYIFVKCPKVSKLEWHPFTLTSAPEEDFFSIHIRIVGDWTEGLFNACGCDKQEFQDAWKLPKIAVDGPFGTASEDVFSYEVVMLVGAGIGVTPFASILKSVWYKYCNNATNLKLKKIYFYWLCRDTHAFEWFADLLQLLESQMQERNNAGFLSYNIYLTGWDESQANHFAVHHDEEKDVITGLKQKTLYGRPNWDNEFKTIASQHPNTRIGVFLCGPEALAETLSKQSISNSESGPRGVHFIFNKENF
NADPH oxidase 4 (Homo sapiens), sequence (Q9NPH5 whole entry, looked up): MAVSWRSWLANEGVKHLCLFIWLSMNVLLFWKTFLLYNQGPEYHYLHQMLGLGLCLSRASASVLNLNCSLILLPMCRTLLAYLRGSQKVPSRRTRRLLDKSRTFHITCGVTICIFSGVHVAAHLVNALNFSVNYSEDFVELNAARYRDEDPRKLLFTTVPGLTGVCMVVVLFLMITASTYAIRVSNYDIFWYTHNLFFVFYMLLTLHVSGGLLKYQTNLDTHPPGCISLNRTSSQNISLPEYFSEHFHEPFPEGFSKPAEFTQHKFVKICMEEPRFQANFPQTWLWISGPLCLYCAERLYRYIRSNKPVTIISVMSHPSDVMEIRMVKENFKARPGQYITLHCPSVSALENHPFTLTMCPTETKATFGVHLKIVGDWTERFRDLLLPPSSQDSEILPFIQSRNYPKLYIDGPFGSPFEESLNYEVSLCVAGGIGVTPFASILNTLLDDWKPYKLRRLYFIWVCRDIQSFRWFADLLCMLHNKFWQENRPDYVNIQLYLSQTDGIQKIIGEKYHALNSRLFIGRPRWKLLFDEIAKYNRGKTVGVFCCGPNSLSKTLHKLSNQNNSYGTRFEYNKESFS
Streptavidin (Streptomyces avidinii), sequence (P22629 whole entry, looked up): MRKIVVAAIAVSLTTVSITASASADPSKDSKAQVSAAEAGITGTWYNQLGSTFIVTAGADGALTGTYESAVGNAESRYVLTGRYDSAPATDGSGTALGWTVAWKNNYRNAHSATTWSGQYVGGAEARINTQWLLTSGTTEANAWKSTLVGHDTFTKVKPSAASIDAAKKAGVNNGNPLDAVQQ
NADPH oxidase 5 (Homo sapiens), sequence (Q96PH1 whole entry, looked up): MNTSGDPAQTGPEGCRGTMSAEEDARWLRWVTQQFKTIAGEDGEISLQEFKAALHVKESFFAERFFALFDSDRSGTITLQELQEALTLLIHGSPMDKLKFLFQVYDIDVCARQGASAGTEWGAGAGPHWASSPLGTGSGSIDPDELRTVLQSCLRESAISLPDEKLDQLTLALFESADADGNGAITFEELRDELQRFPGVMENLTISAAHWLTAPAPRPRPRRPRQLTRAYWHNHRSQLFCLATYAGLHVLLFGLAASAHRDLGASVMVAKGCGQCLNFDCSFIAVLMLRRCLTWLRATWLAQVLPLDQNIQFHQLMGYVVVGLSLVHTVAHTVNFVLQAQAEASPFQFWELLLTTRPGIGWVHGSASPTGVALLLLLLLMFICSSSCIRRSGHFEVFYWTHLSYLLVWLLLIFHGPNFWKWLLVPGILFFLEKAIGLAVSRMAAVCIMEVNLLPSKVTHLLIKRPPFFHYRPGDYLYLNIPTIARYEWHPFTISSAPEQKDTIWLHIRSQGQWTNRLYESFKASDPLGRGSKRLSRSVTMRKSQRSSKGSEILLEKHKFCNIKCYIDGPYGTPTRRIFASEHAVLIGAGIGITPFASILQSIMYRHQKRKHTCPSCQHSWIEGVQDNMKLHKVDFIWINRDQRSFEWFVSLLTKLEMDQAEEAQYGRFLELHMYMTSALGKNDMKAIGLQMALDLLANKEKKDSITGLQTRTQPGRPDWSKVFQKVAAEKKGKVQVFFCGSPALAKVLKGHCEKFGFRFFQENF
Torsin-1A (Homo sapiens), sequence (O14656 whole entry, looked up): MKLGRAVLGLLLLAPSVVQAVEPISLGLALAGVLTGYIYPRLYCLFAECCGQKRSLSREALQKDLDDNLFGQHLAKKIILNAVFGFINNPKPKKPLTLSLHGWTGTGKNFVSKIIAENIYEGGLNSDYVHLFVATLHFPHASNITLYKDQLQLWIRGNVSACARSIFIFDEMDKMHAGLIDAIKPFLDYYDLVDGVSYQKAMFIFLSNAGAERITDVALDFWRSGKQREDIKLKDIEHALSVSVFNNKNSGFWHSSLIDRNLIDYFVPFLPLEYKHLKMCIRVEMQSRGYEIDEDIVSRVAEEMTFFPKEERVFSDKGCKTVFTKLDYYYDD

On to `O=C1[C@H]2[C@H]3[C@H](O)[C@H](O)CC(=NO[C@@H]4O[C@H](CO)[C@@H](O)[C@H](O)[C@H]4O)[C@@H]3CC[C@H]2C(=O)N1C1CCCCC1`, for which the composite z-score in experiment [1] was 0.258; in experiment [6], 0.247; in experiment [7], 0.0342; with Torsin-1A (Homo sapiens) [8], 0.603; with Torsin-1A (Homo sapiens) [9] it was 0.0159; in [10] it was 0.635. The same molecule returned a composite z-score in experiment [12] of -0.126. In addition, the z-score in experiment [2] is 0.0805 (inactive); in [3] it was 0.577 (inactive); in experiment [4], 0.342 (inactive); in experiment [5], 0.758 (inactive); in experiment [11], 0.381 (inactive); in [13] it was 0.785 (inactive). Besides, the z-score in experiment [14] was 0.636 (inactive); in experiment [15] it was 1.04 (inactive); in experiment [16] it was 0.228 (inactive); in [17] it was 0.322; in [18] it was -0.336 (inactive); in [19], 0.607 (inactive). The z-score in experiment [20] came out at 0.573.
In the case of `COC(=O)[C@H](C)NC(=O)CCC1CC(OC(=O)NCc2cccc3ccccc23)CC2(CCCC(COC(=O)NCCC(C)C)O2)O1` (stereo not given in full), the composite z-score is 0.0905 in experiment [1]; -0.224 in [6]; -0.0695 in experiment [7]; 0.181 with Torsin-1A (Homo sapiens) [8]; 0.205 in the experiment with Torsin-1A (Homo sapiens) [9]; 0.683 in experiment [10]. The composite z-score in experiment [12] turned out to be 0.423. For the same molecule, the z-score is -0.842 (inactive) in experiment [2]; -0.386 (inactive) in experiment [3]; -0.522 (inactive) in experiment [4]; -0.135 (inactive) in experiment [5]; 0.782 (inactive) in [11]; 6.93 (inactive) in experiment [13]. In addition, the z-score in [14] was 0.663 (inactive); in experiment [15], -0.355 (inactive); in experiment [16], 0.197 (inactive); in [17], -0.463; in experiment [18], 1.74 (inactive); in experiment [19] it was 0.703 (inactive). For the same molecule, in experiment [20], the z-score is 1.52.
With `CCN1C(C)=C(C(=O)OC)[C@@H](c2ccccc2)N2C(=O)[C@](O)(C(=O)OC)CC(C(C)=O)=C12`, the composite z-score in [1] is 0.24; in [6], -0.466; in experiment [7] it was -0.0986; with Torsin-1A (Homo sapiens) [8], 0.837; with Torsin-1A (Homo sapiens) [9], 0.153; in [10] it was 0.742. The composite z-score in experiment [12] is -0.22. For the same molecule, the z-score in [2] was 0.0021 (inactive); in experiment [3], -0.63 (inactive); in [4] it was -0.324 (inactive); in experiment [5] it was -0.482 (inactive); in experiment [11], -0.0844 (inactive); in experiment [13] it was 0.725 (inactive). For the same molecule, the z-score in [14] is 0.893 (inactive); in experiment [15] it was 0.62 (inactive); in [16], 0.195 (inactive); in experiment [17] it was 0.825; in [18] it was 0.188 (inactive); in experiment [19], 0.724 (inactive). Besides, the z-score in experiment [20] was found to be 0.697.
For the molecule `O=C1CCCC=C1C(O)COCc1ccccc1` (stereo not given), the composite z-score in [1] is 0.154; in experiment [6] it was 1.42; in experiment [7], -0.238; with Torsin-1A (Homo sapiens) [8], -0.465; with Torsin-1A (Homo sapiens) [9], -0.0394; in experiment [10] it was 0.124. Besides, the composite z-score in experiment [12] is -0.194. The z-score was 0.78 (inactive) in experiment [2]; 0.616 (inactive) in experiment [3]; 0.109 (inactive) in [4]; 0.0658 (inactive) in [5]; -0.245 (inactive) in [11]; 0.782 (inactive) in experiment [13]. Further, the z-score is 0.36 (inactive) in [14]; -0.0291 (inactive) in [15]; -0.0223 (inactive) in experiment [16]; -0.338 in experiment [17]; 0.237 (inactive) in experiment [18]; 0.733 (inactive) in experiment [19]. The z-score in [20] turned out to be 0.63.
